This is part of a sample that, as a whole, favours compounds with a hit. Of some 79,000 tested, about 15% had one in any assay. Values without a mark were called inactive. Calls of active or inactive are those of the source. Cut-off read from the data, not from the text of the source: active = growth inhibition above about 70%; inactive = the rest.

The values below come from PubChem BioAssay (NCI).

A short description of the first test: NCI Yeast Anticancer Drug Screen. Data for the rad50EPP+ strain (AID 151).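 Note: 0% = growth of vehicle-treated control cultures.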 As to conditions: S. cerevisiae rad50 mutant strain, at 33.0 µM, active compounds read high. A digest of the protocol: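 Exposing the rad50EPP+ strain to each compound, growth was compared with vehicle-only cultures to give inhibition.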
Regarding `CN(C)CC(CN(C)C)C(=O)/C=C/c1ccc(Cl)cc1Cl`, the growth inhibition is 98% (active).

For `c1ccc2c(c1)ccn2CCc1c[nH]c2ccccc12`, the growth inhibition was 41%.

Take `Cc1ccccc1NC(=O)c1c(C)oc2c1C(=O)c1ccccc1C2=O`: the growth inhibition is 42%.

With `CC(C)OC(=O)NNc1c(Cl)cc(Cl)cc1Cl`, the growth inhibition is 74% (active).

Regarding `COc1ccc2nc3cccc([N+](=O)[O-])c3c(NCCNCCO)c2c1`, the growth inhibition is 92% (active).

`COc1ccc2c(c1)CCCC(Br)C2=O` (configuration not stated): the growth inhibition is 67%.

For `CCC(OC(C)=O)C1CC(C(C)C)CCC1C` (configuration not stated), the growth inhibition was 46%.

In the case of `O=S(=O)(c1cccc(C(F)(F)F)c1)N1c2ccccc2-n2cccc2C1c1cccnc1` (configuration not stated), the growth inhibition is -57%.

`c1ccc(-c2cc(C3CO3)c3ccccc3n2)cc1` (configuration not stated): the growth inhibition was 46%.

As to `COc1ccc(/C=C2\SC(=S)N(/C=C3\C(=O)N(c4ccccc4)N=C3C)C2=O)cc1OC`, the growth inhibition is 55%.

Consider `CC1=CC(=C(c2ccc(N)c(C)c2)c2ccc(N)c(C)c2)C=CC1=N`, for which the growth inhibition is 30%.

As to `CC1C(c2ccccc2)SC(=N)N1C` (configuration not stated), the growth inhibition was 0%.

For the molecule `CC(/C=C/c1ccc([N+](=O)[O-])o1)=N/N1CC(CN2CCOCC2)OC1=O` (configuration not stated), the growth inhibition was 58%.

As for `C=CC(C)(C)N1C(=O)C(C(C)=O)=C(O)C1Cc1c[nH]c2ccccc12` (configuration not stated), the growth inhibition was -9%.

Take `O=C1c2cccc3cccc(c23)C(=O)N1CCNCCN1C(=O)c2cccc3cccc(c23)C1=O`: the growth inhibition is 2%.

Regarding `Cc1ccc([N+](=O)[O-])c2c(NCCC[N+](C)(C)[O-])c3ccccc3nc12`, the growth inhibition was 8%.

For the molecule `COC(=O)C(Cc1c[nH]c2ccccc12)N1CN(C)c2ccccc2C1=O` (configuration not stated), the growth inhibition was 1%.

For the molecule `O=C(/N=N/C(=O)Oc1ccccc1)Oc1ccccc1`, the growth inhibition was -46%.

For `COc1cc([C@@H]2c3cc4c(cc3[C@@H](NC(=O)NO)[C@H]3COC(=O)[C@H]23)OCO4)cc(OC)c1O`, the growth inhibition is 2%.

In the case of `CC1(C)CC(=O)C(/C=N/c2nc(-c3ccc(Br)cc3)cs2)=C(O)C1`, the growth inhibition is 95% (active).

On to `CCOC(=O)/C(=C/c1cccc(Cl)c1)N(CC)CC`, for which the growth inhibition is 45%.

`CC(C)OC(=O)NNc1cccc(Cl)c1`: the growth inhibition is 98% (active).

As to `CCC(=O)C1=C(O)c2cc(OC)ccc2CC1C(=O)OC` (configuration not stated), the growth inhibition is 73% (active).

Turning to `O=S(=O)(NC1CCCC(c2ccccc2)C1)c1ccccc1` (configuration not stated), the growth inhibition was 3%.

Turning to `COc1ccc2nc3cccc([N+](=O)[O-])c3c(NCCCCCC(=O)O)c2c1`, the growth inhibition is 97% (active).

With `CCO/C=C1\SC(=S)N(c2ccc(OCC)cc2)C1=O`, the growth inhibition was 42%.

Take `COc1cc(OC)c(CSCC(NC(=O)OCC2c3ccccc3-c3ccccc32)C(=O)O)c(OC)c1` (configuration not stated): the growth inhibition is 0%.

`COC(=O)c1ccccc1N=NNc1cccc(SC)c1`: the growth inhibition is 47%.

As to `CC1=NN(C(=O)c2ccccc2O)C(=O)/C1=C/c1ccco1`, the growth inhibition was 48%.

As for `COc1ccccc1NC(=O)c1ccc(Cl)cc1`, the growth inhibition was 40%.

As to `CC(C)=CCC/C(C)=C/CN1C(=O)C=CC1=O`, the growth inhibition is 99% (active).

For `O=C1CSC(c2ccccc2)N1c1ccc(-c2ccc(-n3c(-c4ccccc4)nc4ccccc4c3=O)cc2)cc1` (configuration not stated), the growth inhibition was 20%.

For the molecule `N#CC1OB(O)c2ccccc21` (configuration not stated), the growth inhibition is 17%.

As to `O=C(NCCNCCNC(=O)c1cc(-c2ccccc2)nc2ccccc12)c1cc(-c2ccccc2)nc2ccccc12`, the growth inhibition is 9%.

Take `Brc1ccc(B2Nc3ccccc3N2)cc1`: the growth inhibition is 34%.

Turning to `CCOP(=O)(OCC)/C(C#N)=C/c1cccc(Oc2ccccc2)c1`, the growth inhibition is 7%.

The test is the same for the next values; noted with them: S. cerevisiae rad50 mutant strain, at 100.0 µM, active compounds read high.
`CN(C)CC(CN(C)C)C(=O)/C=C/c1ccc(Cl)cc1Cl`: the growth inhibition is 98% (active).

Take `c1ccc2c(c1)ccn2CCc1c[nH]c2ccccc12`: the growth inhibition is 55%.

Regarding `Cc1ccccc1NC(=O)c1c(C)oc2c1C(=O)c1ccccc1C2=O`, the growth inhibition is 82% (active).

As to `CC(C)OC(=O)NNc1c(Cl)cc(Cl)cc1Cl`, the growth inhibition is 79% (active).

For `COc1ccc2nc3cccc([N+](=O)[O-])c3c(NCCNCCO)c2c1`, the growth inhibition was 96% (active).

As to `COc1ccc2c(c1)CCCC(Br)C2=O` (configuration not stated), the growth inhibition is 97% (active).

Take `CCC(OC(C)=O)C1CC(C(C)C)CCC1C` (configuration not stated): the growth inhibition was 96% (active).

For `O=S(=O)(c1cccc(C(F)(F)F)c1)N1c2ccccc2-n2cccc2C1c1cccnc1` (configuration not stated), the growth inhibition was -46%.

Turning to `c1ccc(-c2cc(C3CO3)c3ccccc3n2)cc1` (configuration not stated), the growth inhibition was 68%.

As for `COc1ccc(/C=C2\SC(=S)N(/C=C3\C(=O)N(c4ccccc4)N=C3C)C2=O)cc1OC`, the growth inhibition was 58%.

Turning to `CC1=CC(=C(c2ccc(N)c(C)c2)c2ccc(N)c(C)c2)C=CC1=N`, the growth inhibition is 83% (active).

For `CC1C(c2ccccc2)SC(=N)N1C` (configuration not stated), the growth inhibition is -1%.

Take `CC(/C=C/c1ccc([N+](=O)[O-])o1)=N/N1CC(CN2CCOCC2)OC1=O` (configuration not stated): the growth inhibition is 76% (active).

As to `C=CC(C)(C)N1C(=O)C(C(C)=O)=C(O)C1Cc1c[nH]c2ccccc12` (configuration not stated), the growth inhibition was -15%.

In the case of `O=C1c2cccc3cccc(c23)C(=O)N1CCNCCN1C(=O)c2cccc3cccc(c23)C1=O`, the growth inhibition is 10%.

As to `Cc1ccc([N+](=O)[O-])c2c(NCCC[N+](C)(C)[O-])c3ccccc3nc12`, the growth inhibition is 54%.

For the molecule `COC(=O)C(Cc1c[nH]c2ccccc12)N1CN(C)c2ccccc2C1=O` (configuration not stated), the growth inhibition is 16%.

Regarding `O=C(/N=N/C(=O)Oc1ccccc1)Oc1ccccc1`, the growth inhibition is -82%.

In the case of `COc1cc([C@@H]2c3cc4c(cc3[C@@H](NC(=O)NO)[C@H]3COC(=O)[C@H]23)OCO4)cc(OC)c1O`, the growth inhibition was 9%.

Consider `CC1(C)CC(=O)C(/C=N/c2nc(-c3ccc(Br)cc3)cs2)=C(O)C1`, for which the growth inhibition is 98% (active).

For the molecule `CCOC(=O)/C(=C/c1cccc(Cl)c1)N(CC)CC`, the growth inhibition is 57%.

`CC(C)OC(=O)NNc1cccc(Cl)c1`: the growth inhibition is 98% (active).

As to `CCC(=O)C1=C(O)c2cc(OC)ccc2CC1C(=O)OC` (configuration not stated), the growth inhibition is 86% (active).

Regarding `O=S(=O)(NC1CCCC(c2ccccc2)C1)c1ccccc1` (configuration not stated), the growth inhibition is 20%.

Take `COc1ccc2nc3cccc([N+](=O)[O-])c3c(NCCCCCC(=O)O)c2c1`: the growth inhibition was 98% (active).

In the case of `CCO/C=C1\SC(=S)N(c2ccc(OCC)cc2)C1=O`, the growth inhibition is 76% (active).

In the case of `COc1cc(OC)c(CSCC(NC(=O)OCC2c3ccccc3-c3ccccc32)C(=O)O)c(OC)c1` (configuration not stated), the growth inhibition is -3%.

Turning to `COC(=O)c1ccccc1N=NNc1cccc(SC)c1`, the growth inhibition was 36%.

Regarding `CC1=NN(C(=O)c2ccccc2O)C(=O)/C1=C/c1ccco1`, the growth inhibition was 93% (active).

Take `COc1ccccc1NC(=O)c1ccc(Cl)cc1`: the growth inhibition is 40%.

As to `CC(C)=CCC/C(C)=C/CN1C(=O)C=CC1=O`, the growth inhibition is 99% (active).

For the molecule `O=C1CSC(c2ccccc2)N1c1ccc(-c2ccc(-n3c(-c4ccccc4)nc4ccccc4c3=O)cc2)cc1` (configuration not stated), the growth inhibition is 24%.

As to `N#CC1OB(O)c2ccccc21` (configuration not stated), the growth inhibition is 26%.

On to `O=C(NCCNCCNC(=O)c1cc(-c2ccccc2)nc2ccccc12)c1cc(-c2ccccc2)nc2ccccc12`, for which the growth inhibition is 9%.

For `Brc1ccc(B2Nc3ccccc3N2)cc1`, the growth inhibition is 42%.

`CCOP(=O)(OCC)/C(C#N)=C/c1cccc(Oc2ccccc2)c1`: the growth inhibition is 62%.
